Screens (PubChem)
MEKK2 WT-MEK5: raises or lowers MEK5 binding to wildtype human MEKK2 PB1 domain; AID 1531; 290,000 tested, 1.1% active; Q9Y2U5; binding response (% of control), % at 10 µM; bead flow cytometry, Alexa488-MEK5 binding to MEKK2 WT; actives lie on both sides; in the data active = binding response below about 67% or above about 130%
MEKK2mut PB1 HTS: signal of MEK5 binding to mutant human MEKK2 PB1 domain; bead flow cytometry, Alexa488-MEK5 binding to MEKK2 mutant; percent response, % at 10 µM; 290,000 tested, 0.35% active; AID 1530; in the data active = percent response above about 24%, passing the limit was not always enough
MEKK3 PB1 HTS: MEKK3-MEK5 PB1 interaction, increase or decrease; 290,000 tested, 1.4% active; Q99759; bead-based flow cytometry, Alexa488-MEK5 binding to MEKK3; actives lie on both sides; 0 = blocked by unlabeled MEK5, 100 = vehicle; binding response (% of control), % at 10 µM;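 active = binding response more than 3 SD above or below the average of its plate-row segment, actives on both sides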;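 also: Alexa488 bead fluorescence after subtracting the streptavidin-only scavenger bead signal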
GRK2 aptamer HTS: inhibitors of human GRK2 displacing RNA aptamer. P25098. bead flow cytometry, FAM-aptamer displacement from GRK2. 330,000 tested, 0.59% active. inhibition of aptamer binding, % at 10 µM;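 active = inhibition of aptamer binding above 40%, roughly 3 SD of noise, on plates passing a quality check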;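 also: median bead fluorescence of bound FAM aptamer so fluorescent compounds give negative values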
Target sequence (P25098 whole entry, looked up): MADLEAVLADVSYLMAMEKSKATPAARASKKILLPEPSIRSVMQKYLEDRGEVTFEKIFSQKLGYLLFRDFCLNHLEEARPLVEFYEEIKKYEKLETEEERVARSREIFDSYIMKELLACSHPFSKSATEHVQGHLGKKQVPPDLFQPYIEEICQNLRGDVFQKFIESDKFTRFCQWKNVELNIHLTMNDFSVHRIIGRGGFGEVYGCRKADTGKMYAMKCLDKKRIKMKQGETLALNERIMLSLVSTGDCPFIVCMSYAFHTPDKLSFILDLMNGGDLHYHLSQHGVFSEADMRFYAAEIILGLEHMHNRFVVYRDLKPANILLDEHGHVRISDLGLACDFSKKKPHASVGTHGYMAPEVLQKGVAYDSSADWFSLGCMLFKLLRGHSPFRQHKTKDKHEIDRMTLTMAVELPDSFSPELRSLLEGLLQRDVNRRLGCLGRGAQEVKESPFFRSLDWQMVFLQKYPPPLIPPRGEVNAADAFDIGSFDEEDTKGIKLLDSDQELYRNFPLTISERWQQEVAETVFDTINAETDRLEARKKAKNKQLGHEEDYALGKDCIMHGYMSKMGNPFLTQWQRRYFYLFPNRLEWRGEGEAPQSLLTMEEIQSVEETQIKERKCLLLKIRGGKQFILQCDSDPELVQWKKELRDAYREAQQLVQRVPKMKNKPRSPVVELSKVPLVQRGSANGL
MEKK2wt confirm: raises or lowers MEK5 binding to wildtype human MEKK2, retest; shares compounds with MEKK3 PB1 HTS; 5,900 tested, 2.4% active; binding response (% of control), % at 10 µM; AID 1892; bead flow cytometry, Alexa488-MEK5 binding to MEKK2 WT; actives lie on both sides; in the data active = binding response below about 16% or above about 210%; inactive = in between
MEKK2mut confirm: signal of MEK5 binding to mutant human MEKK2, retest; percent response, % at 10 µM; shares compounds with MEKK3 PB1 HTS; AID 1893; bead flow cytometry, Alexa488-MEK5 binding to MEKK2 mutant; 5,900 tested, 2% active; in the data active = percent response mostly above about 71%, no sharp cut-off; inactive = mostly below about 38%;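 also: higher means compound restores mutant binding toward wildtype level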
MEKK3-MEK5 inh: MEKK3-MEK5 PB1 inhibition, single concentration confirmation. shares compounds with MEKK3 PB1 HTS. bead flow cytometry, Alexa488-MEK5 binding to MEKK3; stronger effect = lower value. binding response (% of control), % at 10 µM. 5,900 tested, 1.8% active. AID 1894;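 active = binding response below 72% of control, or above a set upper limit, though filed actives all read lower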;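 also: 100% = DMSO only wells and 0% = binding blocked by excess unlabeled MEK5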
An asterisk follows results filed as active; . = not tested or not shown; [ ] = remark or other dose. Hits are enriched below; roughly 2.5% of the tested compounds scored in any of these assays.

SMILES	MEKK2 WT-MEK5	MEKK2mut PB1 HTS	MEKK3 PB1 HTS	GRK2 aptamer HTS	MEKK2wt confirm	MEKK2mut confirm	MEKK3-MEK5 inh
CCN(CC)CCNC(=O)c1cc(-c2ccc(Br)s2)nc2ccccc12	141*	43*	100	0	156	34	107
Cc1nc(Cl)c(C(=O)NC(=O)NCc2ccccc2)c(C)c1Cl	107	1	142*	18	97	-6	100
N#CCC(=O)N/N=C\c1ccccc1OC/C=C/c1ccccc1	96	4	103	2	.	.	.
Cc1ccc(C(CNS(=O)(=O)c2ccc(Br)cc2)N2CCN(C)CC2)cc1 (stereo not drawn)	.	.	.	0	.	.	.
CCOC(=O)c1c(NC(=O)C[n+]2ccc(Cc3ccccc3)cc2)sc(C)c1C	138*	11	94	0	191	53	111
CC(C(=O)NC(C)(C)C)N1C(=O)c2cccc3cccc(c23)C1=O (stereo not drawn)	98	5	102	4	.	.	.
O=C(C1COc2ccccc2O1)N1CCN(c2ccc(F)cc2)CC1 (stereo not drawn)	82	-10	86	0	.	.	.
O=C(COC(=O)CN1C(=O)NC2(CCCC2)C1=O)Nc1c(Cl)cccc1C(F)(F)F	.	.	.	4	.	.	.
COc1ccccc1CNC(=O)COC(=O)c1cccc(S(=O)(=O)N2CCCC2)c1	107	7	104	0	.	.	.
Cc1c(Cl)cccc1NC(=S)NCCc1ccc(C(F)(F)F)cc1	106	-1	102	3	.	.	.
CCOC(=O)C(CCCOc1ccccc1)C(=O)OCC	65	-35	43*[inhibitor]	0	96	-5	101
COc1ccc(-c2csc(N(CCCN(C)C)C(=O)c3ccccc3Cl)n2)cc1	138*	28*	107	0	167	70*	102
CN1CCN(C(c2ccc(C(F)(F)F)cc2)c2cc(Cl)c3cccnc3c2O)CC1 (stereo not drawn)	130	12	105	2	.	.	.
N#Cc1ccc2[nH]cc(CCO)c2c1	91	-7	95	4	.	.	.
Cc1onc(-c2c(F)cccc2Cl)c1C(=O)N1CCCCC1	105	2	101	2	.	.	.
COc1ccccc1CNC(=O)c1ccncc1	107	2	104	0	.	.	.
O=C1[C@H]2[C@@H](c3ccc(Cl)cc3)N3C(=O)N(c4cccc(Cl)c4)C(=O)[C@@]3(Cc3ccccc3)[C@H]2C(=O)N1C1CCCCC1	.	.	.	0	.	.	.
Cc1cc2nc(SCCOC(=O)Nc3cccc(Cl)c3)nc(C)c2cc1C	111	1	153*	1	98	-3	102
N#C/C(=C\c1cccc(Br)c1)C(=O)N1CCCCC1	104	7	106	0	.	.	.
CCOc1ncccc1C(=O)Nc1cc(S(=O)(=O)N2CCOCC2)ccc1OCC(F)(F)F	.	.	.	1	.	.	.
CC1CN(CCCCOc2ccc(C(C)C)cc2)CC(C)O1 (stereo not drawn)	2.0*[inhibitor]	-15	2.0*[inhibitor]	0	104	4	103
O=S(=O)(/C=C/c1ccccc1)c1ccccc1	99	4	126*	2	101	3	102
COc1ccc(CN2CCC(N(CCc3ccccc3)Cc3ccccc3)CC2)c(OC)c1	161*	52*	90	0	152	25	110
CN(C)CCCN(C(=O)c1ccc2c(c1)CCCC2)c1nc2ccc(Cl)cc2s1	196*	78*	107	0	221*	62	107
CN(CCO)c1cc(N2CCCCC2)c2nonc2c1[N+](=O)[O-]	106	-1	119	0	.	.	.
SMILES	MEKK2 WT-MEK5	MEKK2mut PB1 HTS	MEKK3 PB1 HTS	GRK2 aptamer HTS	MEKK2wt confirm	MEKK2mut confirm	MEKK3-MEK5 inh
CCSC1=N/C(=C\c2ccccc2)C(=O)N1c1ccc(OC)cc1	70	-13	74*[inhibitor]	3	100	1	107
N#Cc1cnn2ccn(C3OC(CO)C(O)C3O)c12 (stereo not drawn)	99	5	98	1	.	.	.
COc1cc(NS(=O)(=O)c2ccc(NC(=O)Cc3ccccc3)cc2)nc(OC)n1	101	7	100	2	.	.	.
COc1ccc(OCC(=O)Nc2ccccc2OC)cc1	93	1	94	6	.	.	.
CCOc1ccc(NC(=O)CSc2nc3ccccc3nc2N2CCOCC2)cc1	93	-3	101	0	.	.	.
Cn1c(C(=O)NCCCN2CCN(c3ccccc3F)CC2)cc2c(=O)[nH]c3ccccc3c21	148*	28	111	34	130	5	104
Cc1ccc(-c2csc(N3CCN(c4cc5c(cc4Cl)nc(C)n5CCN4CCCCC4)CC3)n2)cc1	148*	46*	107	0	177	47	111
Cc1cccc(N=C2NC(=O)/C(=C/C=C/c3ccco3)S2)c1	91	-2	64*[inhibitor]	2	84	-14	94
CCN(CC)CCn1c2c(c(SCC(=O)Nc3ccc4c(c3)OCCO4)nc1=O)CCCC2	.	.	.	0	.	.	.
CCN(C(=O)Cn1nc(C)n2c(cc3cc(C)ccc32)c1=O)c1ccccc1	101	3	102	0	.	.	.
COc1cc(O)sc1C=Nc1ccc(Cl)cc1Cl	99	-2	105	4	.	.	.
CCOC(=O)C(NC(=O)c1ccccc1Cl)(Nc1ccc(C(F)(F)F)cc1)C(F)(F)F (stereo not drawn)	106	3	151*	1	101	-3	101
N#Cc1nc(-c2cccc3ccccc23)oc1NCCN1CCCCC1	159*	12	109	0	175	49	114
Cc1cnc(C(=O)Nc2nccs2)cn1	2.0*[inhibitor]	-19	2.0*[inhibitor]	0	108	6	111
Clc1ccc(CSc2nc3ccncc3[nH]2)cc1	107	7	104	1	.	.	.
